The nature of assay [1]: small molecules captured by biotinylated probe aFSTL3 – biochemical, small-molecule microarray, fluorescence 635/667, stem cell growth factor project, primary screen (AID 1064).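 Further: measures binding of the biotinylated anti-FSTL3 antibody to printed compounds.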 The note with it: higher = more signal.
Assay [2] is described as follows: binders from COS7 lysate, DM2A8 probe, primary screen, torsin A project, cell lysate, small-molecule microarray, fluorescence 635/667 (AID 1065). The note with it: higher = more signal, COS7 lysate expressing mutant human TOR1A.
Assay [3] can be described thus: small molecules captured by biotinylated probe aFGF2 – biochemical, small-molecule microarray, fluorescence 635/667, stem cell growth factor project, primary screen (AID 1067).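 Further: measures binding of biotinylated aFGF2 protein to printed compounds on slides; z-score merges feature fluorescence and signal-to-noise across triplicate slides.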 The note with it: higher = more signal.
Assay [4] can be described thus: small molecules captured by biotinylated probe aFGF10 – biochemical, small-molecule microarray, fluorescence 635/667, stem cell growth factor project, primary screen (AID 1071).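 Further: score merges 667 nm spot intensity and signal to noise from triplicate slides.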 The settings on record: higher = more signal.
Assay [5] concerns the target Neurogenic locus notch homolog protein 2 (Homo sapiens) (UniProt Q04721). Briefly: small molecules binding Notch2 protein – biochemical, small-molecule microarray, 635 nm fluorescence, stem cell growth factors, primary screen (AID 1073). The note with it: higher = more signal.
Assay [6] deals with Pro-neuregulin-1, membrane-bound isoform (Homo sapiens) (UniProt Q02297). Briefly: small molecules binding neuregulin-1 protein – biochemical, small-molecule microarray, fluorescence 635/667, psychiatric disease protein project, primary screen (AID 1075).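 Further: score combines 667 nm spot fluorescence with signal to noise.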 The settings on record: NRG1 binding, 635 nm fluorescence, higher = more signal.
Pro-neuregulin-1, membrane-bound isoform (Homo sapiens), sequence (Q02297 whole entry, looked up, the tested form may be a part, canonical isoform): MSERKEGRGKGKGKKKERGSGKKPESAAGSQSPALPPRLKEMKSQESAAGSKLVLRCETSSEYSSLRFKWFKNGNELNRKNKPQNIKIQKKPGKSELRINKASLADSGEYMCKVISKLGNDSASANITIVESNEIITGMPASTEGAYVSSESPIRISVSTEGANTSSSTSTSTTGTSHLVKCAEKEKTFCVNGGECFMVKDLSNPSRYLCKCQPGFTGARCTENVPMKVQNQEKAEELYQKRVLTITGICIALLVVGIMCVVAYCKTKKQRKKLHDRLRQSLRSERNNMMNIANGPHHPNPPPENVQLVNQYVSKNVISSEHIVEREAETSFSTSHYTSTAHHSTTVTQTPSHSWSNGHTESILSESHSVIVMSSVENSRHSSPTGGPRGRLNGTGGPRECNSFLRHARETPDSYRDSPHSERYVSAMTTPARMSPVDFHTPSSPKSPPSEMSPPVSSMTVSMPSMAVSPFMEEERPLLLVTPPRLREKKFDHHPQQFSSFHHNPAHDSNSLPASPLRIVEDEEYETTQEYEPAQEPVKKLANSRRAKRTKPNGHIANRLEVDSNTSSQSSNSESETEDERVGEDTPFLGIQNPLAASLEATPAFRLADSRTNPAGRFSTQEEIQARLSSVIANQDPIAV
The subject of assay [7] is Neuregulin-1 EGF-like domain. Nature of the assay: small molecules binding NRG1 EGF domain – biochemical, small-molecule microarray, 635 nm fluorescence, primary screen (AID 1081).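 Further: binding of the protein to compounds printed on small-molecule microarray slides.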 The note with it: higher = more signal.
Assay [8] is described as follows: FRG1 expression reporter modulators in myotubes – cell-based, C2C12 myotubes, firefly/Renilla luciferase, luminescence, FRG1 inhibition for FSHD, primary screen (AID 1084). The note with it: FRG1 promoter luciferase, higher = more signal, called active from +8 up or from −8 down.
Assay [9] is described as follows: small molecules captured by biotinylated probe aFST – biochemical, small-molecule microarray, fluorescence 635/667, stem cell growth factor project, primary screen (AID 1086).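 Further: score merges 667 nm fluorescence with signal-to-noise of each printed compound spot.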 The note with it: higher = more signal.
A short description of assay [10]: binders of probe aHhip on microarray, primary screen, stem cell growth factor project, biochemical, small-molecule microarray, fluorescence 635/667 (AID 1087).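 Further: score merges spot fluorescence at 667nm with spot signal to noise ratio.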 The settings on record: higher = more signal.
Assay [11] deals with PRMT1 (protein arginine N-methyltransferase 1). Briefly: small molecules binding arginine methyltransferase PRMT1 – biochemical, small-molecule microarray, 635 nm fluorescence, primary screen (AID 1088).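 Further: binding of Prmt1 protein to compounds spotted on small-molecule microarray slides.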 The note with it: higher = more signal.
Assay [12] can be described thus: growth effects on S. cerevisiae YJM789 – YJM789 clinical isolate, OD600, 24 h, basal, primary screen (AID 1089).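 Further: growth of clinical yeast isolate S. cerevisiae YJM 789 seeded 1000 cells per well; test concentration not given here.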 The settings on record: higher = more signal, called active from +8 up or from −8 down.
The nature of assay [13]: S. pombe growth modifiers, basal conditions – strain 972, OD600, 24 h, no modulator, primary screen (AID 1090).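 Further: basal condition with compound alone and no growth modifier present; test concentration not given here.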 The note with it: S. pombe 972 growth, higher = more signal, called active from +8 up or from −8 down.
Assay [14] is described as follows: budding yeast growth modifiers under rapamycin – strain BY4716, OD600, 96 h, primary screen (AID 1091). Further: test concentration not given here. The settings on record: S. cerevisiae BY4716 + rapamycin, higher = more signal, called active from +8 up or from −8 down.
Assay [15] has as its target Torsin-1A-interacting protein 2 (Homo sapiens) (UniProt Q8NFQ8). Nature of the assay: small molecules binding lysate-expressed LULL1 – cell lysate, human LULL1 lysate, 635/667 nm fluorescence, primary screen (AID 1092).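 Further: score merges per-feature 667 nm fluorescence with signal-to-noise.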 The settings on record: small-molecule microarray, hLULL1 lysate binding, 635 nm fluorescence; higher = more signal.
Assay [16] can be described thus: optical density change of DRC41 E. coli – strain DRC41, OD650, 24 h, E. coli filamentation project, primary screen (AID 1093).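 Further: MC1000 strain lacking acrAB efflux and sulA so SOS filamentation is blocked; test concentration not given here.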 The note with it: E. coli DRC41 growth, higher = more signal, called active from +8 up or from −8 down.
Assay [17] is described as follows: probe aLefty2 binding to arrayed compounds – biochemical, biotinylated probe, 635/667 nm fluorescence, primary screen (AID 1094).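 Further: score merges spot fluorescence near 667 nm with spot signal-to-noise ratio.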 The settings on record: small-molecule microarray, higher = more signal.
Assay [18] has as its system Noggin (protein binding on small-molecule microarray). Briefly: small molecules binding Noggin protein – biochemical, 635/667 nm fluorescence, primary screen (AID 1095).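 Further: score merges 667 nm feature fluorescence with signal to noise over triplicate slides.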 The settings on record: 635 nm fluorescence, higher = more signal.
In assay [19] the target is Neurogenic locus notch homolog protein 3 (Homo sapiens) (UniProt Q9UM47). Nature of the assay: small molecules binding NOTCH3 protein – biochemical, 635/667 nm fluorescence, primary screen (AID 1096). The settings on record: small-molecule microarray, 635 nm fluorescence, higher = more signal.
Assay [20] in a line: probe aEGFR binding to arrayed compounds – biochemical, biotinylated probe, 635/667 nm fluorescence, primary screen (AID 1097).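 Further: probe is a biotinylated anti-EGFR antibody binding compounds printed on slides; score combines fluorescence near 667 nm and signal to noise of each spot.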 The settings on record: small-molecule microarray, higher = more signal.

Active and inactive are the calls of the source.

Consider five molecules from PubChem BioAssay.

Neurogenic locus notch homolog protein 2 (Homo sapiens), sequence (Q04721 whole entry, looked up, canonical isoform): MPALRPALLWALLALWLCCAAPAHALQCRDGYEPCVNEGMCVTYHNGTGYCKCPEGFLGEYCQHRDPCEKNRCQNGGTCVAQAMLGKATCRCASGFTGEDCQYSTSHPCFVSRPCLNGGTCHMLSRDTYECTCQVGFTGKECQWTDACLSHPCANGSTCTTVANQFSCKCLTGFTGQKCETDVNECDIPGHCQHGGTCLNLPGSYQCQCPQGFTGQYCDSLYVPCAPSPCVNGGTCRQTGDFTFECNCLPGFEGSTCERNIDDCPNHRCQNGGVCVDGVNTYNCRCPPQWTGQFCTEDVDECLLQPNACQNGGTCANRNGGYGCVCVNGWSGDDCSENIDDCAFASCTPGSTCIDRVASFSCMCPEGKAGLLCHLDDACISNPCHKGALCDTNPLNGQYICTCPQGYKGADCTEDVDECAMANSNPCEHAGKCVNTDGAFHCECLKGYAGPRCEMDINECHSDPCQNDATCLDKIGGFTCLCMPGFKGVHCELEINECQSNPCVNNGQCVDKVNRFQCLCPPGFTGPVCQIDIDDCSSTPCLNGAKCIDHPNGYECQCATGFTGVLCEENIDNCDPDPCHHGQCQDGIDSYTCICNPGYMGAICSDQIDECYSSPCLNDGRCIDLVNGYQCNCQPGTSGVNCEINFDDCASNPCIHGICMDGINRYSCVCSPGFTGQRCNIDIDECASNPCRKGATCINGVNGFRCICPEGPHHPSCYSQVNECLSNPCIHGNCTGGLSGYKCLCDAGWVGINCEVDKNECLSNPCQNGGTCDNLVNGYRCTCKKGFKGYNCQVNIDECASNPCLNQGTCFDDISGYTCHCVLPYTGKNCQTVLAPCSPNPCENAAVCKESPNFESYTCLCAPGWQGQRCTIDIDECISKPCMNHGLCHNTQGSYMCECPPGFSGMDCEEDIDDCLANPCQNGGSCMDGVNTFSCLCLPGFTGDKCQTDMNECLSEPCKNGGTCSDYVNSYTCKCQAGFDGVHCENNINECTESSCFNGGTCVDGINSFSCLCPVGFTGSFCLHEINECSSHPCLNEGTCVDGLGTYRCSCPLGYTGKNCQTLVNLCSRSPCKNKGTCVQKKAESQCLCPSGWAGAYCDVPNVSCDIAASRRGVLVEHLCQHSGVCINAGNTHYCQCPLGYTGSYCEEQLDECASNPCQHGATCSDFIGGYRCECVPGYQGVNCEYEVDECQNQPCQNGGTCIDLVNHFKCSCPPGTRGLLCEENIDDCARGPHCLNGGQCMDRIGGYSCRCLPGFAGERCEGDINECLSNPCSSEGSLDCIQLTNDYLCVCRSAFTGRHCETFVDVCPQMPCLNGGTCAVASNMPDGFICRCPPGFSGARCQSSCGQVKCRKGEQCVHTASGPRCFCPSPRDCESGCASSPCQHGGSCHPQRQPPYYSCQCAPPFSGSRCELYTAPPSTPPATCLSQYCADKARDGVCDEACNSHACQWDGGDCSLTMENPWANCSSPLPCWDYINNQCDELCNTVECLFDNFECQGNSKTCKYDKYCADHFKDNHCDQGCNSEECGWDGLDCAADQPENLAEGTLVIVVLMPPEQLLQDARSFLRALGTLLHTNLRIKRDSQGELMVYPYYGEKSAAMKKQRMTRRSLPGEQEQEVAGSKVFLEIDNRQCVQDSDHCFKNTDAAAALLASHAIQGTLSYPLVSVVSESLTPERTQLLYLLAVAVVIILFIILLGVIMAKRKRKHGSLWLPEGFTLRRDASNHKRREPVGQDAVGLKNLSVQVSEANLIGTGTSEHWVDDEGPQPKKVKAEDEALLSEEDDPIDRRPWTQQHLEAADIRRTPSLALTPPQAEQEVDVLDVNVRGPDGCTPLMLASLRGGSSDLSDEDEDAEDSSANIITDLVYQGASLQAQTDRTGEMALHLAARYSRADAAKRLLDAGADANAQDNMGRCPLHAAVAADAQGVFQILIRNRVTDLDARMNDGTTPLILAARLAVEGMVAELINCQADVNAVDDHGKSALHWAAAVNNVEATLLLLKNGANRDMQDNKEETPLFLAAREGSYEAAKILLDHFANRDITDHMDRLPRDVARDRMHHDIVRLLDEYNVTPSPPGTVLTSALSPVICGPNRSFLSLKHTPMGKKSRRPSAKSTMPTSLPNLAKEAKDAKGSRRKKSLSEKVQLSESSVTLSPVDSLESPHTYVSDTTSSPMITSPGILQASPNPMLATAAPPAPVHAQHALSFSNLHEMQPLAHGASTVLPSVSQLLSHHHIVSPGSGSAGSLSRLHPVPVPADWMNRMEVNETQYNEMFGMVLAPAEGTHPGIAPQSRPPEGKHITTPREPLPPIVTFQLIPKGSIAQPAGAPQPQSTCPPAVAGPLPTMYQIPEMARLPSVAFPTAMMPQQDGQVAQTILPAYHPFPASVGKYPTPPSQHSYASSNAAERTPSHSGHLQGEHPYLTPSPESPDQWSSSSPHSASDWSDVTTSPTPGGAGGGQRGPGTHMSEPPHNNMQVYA
Torsin-1A-interacting protein 2 (Homo sapiens), sequence (Q8NFQ8 whole entry, looked up): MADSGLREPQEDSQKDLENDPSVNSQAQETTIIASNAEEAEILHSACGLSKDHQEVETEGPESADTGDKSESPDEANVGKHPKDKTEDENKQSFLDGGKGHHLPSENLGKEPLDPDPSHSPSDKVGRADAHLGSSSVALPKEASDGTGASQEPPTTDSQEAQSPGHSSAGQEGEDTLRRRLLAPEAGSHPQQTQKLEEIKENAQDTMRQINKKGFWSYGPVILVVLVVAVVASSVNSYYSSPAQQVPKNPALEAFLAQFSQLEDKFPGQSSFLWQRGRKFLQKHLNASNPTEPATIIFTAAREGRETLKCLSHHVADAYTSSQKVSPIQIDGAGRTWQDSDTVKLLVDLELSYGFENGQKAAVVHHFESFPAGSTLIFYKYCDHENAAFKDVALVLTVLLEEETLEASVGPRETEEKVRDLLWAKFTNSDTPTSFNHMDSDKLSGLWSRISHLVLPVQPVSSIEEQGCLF

As for `C=CCN1C(=O)[C@@]2(Cc3ccccc31)N=C(c1ccc(OCCCO)cc1)O[C@H]2c1ccccc1`, the composite z-score in [1] is 1.12; in assay [2], 0.282; in [3], 0.0085; in assay [4] it was -0.112; in assay [5] it was 1.01; in assay [6], 1.24. Besides, the composite z-score was 1.23 in assay [7]; 0.83 in [9]; -0.144 in [10]; 1.54 in assay [11]; 3.12 in assay [15]; 0.352 in assay [17]. Moreover, the composite z-score in assay [18] was determined as 0.638; in assay [19] it was 1.11; in assay [20], 0.122. In addition, the z-score is -2.07 (inactive) in assay [8]; -1.95 (inactive) in assay [12]; -6.68 (inactive) in assay [13]; 2.77 (inactive) in [14]; 1.44 (inactive) in [16].

For `COCCCNC(=O)[C@@H]1c2ccccc2C(=O)N(Cc2ccccc2Cl)[C@H]1c1ccc(CO)cc1`, the composite z-score is 0.189 in [1]; -0.0402 in assay [2]; -0.117 in [3]; -0.247 in [4]; 0.161 in [5]; 0.379 in [6]. Moreover, the composite z-score is 1.48 in [7]; 0.465 in [9]; -0.0237 in assay [10]; 1.53 in assay [11]; 2.26 in [15]; -0.101 in assay [17]. Also, the composite z-score was 0.522 in assay [18], 0.388 in [19] and -0.13 in assay [20]. Also, the z-score in assay [8] is -1.76 (inactive); in assay [12] it was -0.103 (inactive); in assay [13] it was -0.329 (inactive); in assay [14], -0.59 (inactive); in assay [16] it was 2.55 (inactive).

On to `COC(=O)[C@@]1(CCC(=O)OC(C)(C)C)N=C(c2ccc(OCCCO)cc2)O[C@H]1c1ccccc1N=[N+]=[N-]`, for which the composite z-score was 0.165 in assay [1]; -0.15 in [2]; -0.0354 in assay [3]; -0.312 in assay [4]; -0.0015 in assay [5]; 1.26 in [6]. Besides, the composite z-score in [7] is 1.06; in assay [9], -0.161; in [10], 0.119; in assay [11], 1.28; in assay [15], 1.83; in assay [17], -0.309. For the same molecule, the composite z-score was 0.714 in [18], 0.388 in [19] and -0.0828 in assay [20]. Also, the z-score is 3.09 (inactive) in [8]; 0.0049 (inactive) in assay [12]; -0.786 (inactive) in [13]; 33.6 (active) in [14]; 0.817 (inactive) in assay [16].

With `CCC[C@@H]1C[C@@]1(CCC)[C@@H](NC(=O)c1ccccc1)c1cccc(Cl)c1`, the composite z-score in [1] was 1.63; in assay [2], 0.249; in assay [3] it was 0.783; in assay [4], 0.948; in [5], 1.47; in assay [6], 0.753. Further, the composite z-score in assay [7] amounted to 1.09; in [9] it was 2.29; in [10], 0.53; in assay [11], 0.596; in assay [15], 3.23; in [17], 0.497. Besides, the values for the composite z-score in [18], in [19] and in [20] were 0.149, 1.15 and 0.913, respectively. Also, the z-score was 0.379 (inactive) in assay [8]; 1.47 (inactive) in assay [12]; 1.52 (inactive) in [13]; 2.12 (inactive) in [14]; -0.452 (inactive) in [16].

For the molecule `CCOC(=O)C[C@H]1[C@H](OC(=O)c2ccc(C(=O)c3ccccc3)cc2)[C@@H](NC(=O)c2ccccc2)c2cc(OCCCO)ccc2N1C(=O)Cc1ccc(OC)cc1`, the composite z-score was 0.0814 in [1]; 0.128 in [2]; -0.0502 in assay [3]; 0.153 in assay [4]; 0.12 in [5]; -0.126 in [6]. Further, the composite z-score in assay [7] is 0.532; in assay [9], 0.0512; in assay [10], -0.0237; in [11] it was 0.355; in assay [15] it was 0.84; in assay [17] it was 0.0283. Further, the composite z-score in assay [18] is 0.49; in assay [19], 0.0805; in [20] it was -0.142. The z-score in [8] is -1.09 (inactive); in assay [12], 0.0572 (inactive); in [13], -0.682 (inactive); in assay [14], -0.0292 (inactive); in assay [16], 0.0663 (inactive).
